PubChem BioAssay
Where “and” joins values, the source holds several entries; their conditions need not be identical. Equal entries are not always repeated. Inconclusive results are not listed. Calls of active or inactive are those of the source.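 The calls were made as follows, unless noted: active = mean z-score across replicates of 1.96 or higher in either the MELAS or the Rieske mutant cell line; inactive = the rest.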

Experiments:
[1] = stimulators of nuclear beta-catenin in C2C12, primary screen, imaging, WNT3A-conditioned medium, mouse C2C12, NPC library (AID 1117326; in the data active = nuclear beta-catenin stimulation mostly above about 4.2%, no sharp cut-off; inactive = mostly below about 10%; also: reference of the scale not given here); conditions: stronger effect = higher value
[2] = stimulators of insulin release from INS-1E, primary screen, cell-based, 5 mM glucose, NPC library (AID 1117329;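 active = compound raises insulin release from rat beta cells at 5 mM glucose, no numeric limit stated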; also: reference of the scale not given here); conditions: rat INS-1E insulin secretion, at 10 µM, stronger effect = higher value
[3] = growth inhibition of GSK3B-pretreated HCT116 cells – cell-based, CellTiter-Glo, 0.2 to 20 µM (AID 1117336;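 active = compounds lowering colon cancer cell viability after pretreatment blocking the GSK3B kinase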); conditions: HCT116 viability after GSK3B inhibitor, at 20 µM, stronger effect = higher value
[4] = inhibition of endothelial tube formation, primary screen, imaging, VEGF stimulated, CD31 staining, tube area, NPC library (AID 1117340;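 active = compound that reduces growth-factor-driven endothelial tube area in a mixed cell culture, no cutoff stated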); conditions: VEGF-stimulated ADSC/ECFC co-culture, at 10 µM, stronger effect = higher value
[5] = glucagon-like peptide 1 release enhancers, primary assay, NCI-H716 cell line, NPC library (AID 1117341;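 active = compound raises GLP1 secretion from the human gut endocrine cells, with no numeric limit stated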; also: reference of the scale not given here); conditions: NCI-H716 cells, at 10 µM, stronger effect = higher value
[6] = HCT116 colon cancer cell growth inhibition, primary screen, CellTiter-Glo luminescence, NPC library (AID 1117342;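 active = compounds that lower survival of HCT116 colon cancer cells in the luminescence readout, no numeric limit stated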); conditions: at 20 µM (top of the series)
[7] = CellTiter-Glo luminescent readout of SW480 viability loss, NPC library primary (AID 1117343;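 active = compounds that lower viability of the colon cancer cells in the luminescence readout, with no numeric limit stated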); conditions: CellTiter-Glo luminescence; at 20 µM (top of the series) unless noted
[8] = decreased DLD-1 cellular survival, CellTiter-Glo luminescent readout, NPC compound collection, primary HTS (AID 1117346;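 active = compounds that lower survival of DLD-1 colon cancer cells in the luminescence readout, no cutoff given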); conditions: DLD-1 viability, CellTiter-Glo luminescence; at 20 µM (top of the series)
[9] = sensitizers of A549 cells to miR-34 induction, primary screen, imaging, A549 dox-inducible miR-34, nuclei and caspase counts (AID 1347080;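 active = compounds whose cell count with miR-34 switched on is under 0.7 times the count with it off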); conditions: A549 miR-34 inducible, Hoechst nuclei count, 48 h
[10] = growth inhibition of DIPG glioma cells, dose response, cell-based, JHH-DIPG-1, MIPE4.0, CellTiter-Glo, qHTS (AID 1347062; cut-off not given, nearly all actives have AC50 up to about 27 µM;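 as to AC50: cells exposed to compound for two days before readout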); conditions: JHH-DIPG-1 viability, CellTiter-Glo ATP luminescence
[11] = growth inhibition of DIPG glioma cells, dose response, cell-based, SU-DIPG-IV, MIPE4.0, CellTiter-Glo, qHTS (AID 1347063; cut-off not given, nearly all actives have AC50 up to about 30 µM;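 also: compound exposure lasted 48 hours before the viability readout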); conditions: SU-DIPG-IV viability, CellTiter-Glo ATP luminescence
[12] = SU-DIPG-VI glioma cell viability, MIPE4.0 library, CellTiter-Glo luminescence, qHTS (AID 1347066; cut-off not given, nearly all actives have AC50 up to about 30 µM;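 also: cells exposed to compound for 48 hours before readout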); conditions: CellTiter-Glo ATP luminescence
[13] = survival rescue of mitochondrial mutant cells in low glucose, primary screen, MELAS cybrids, Rieske KO mouse fibroblasts, CellTiter-Glo (AID 1508586);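 also: z relative to plate mean and SD of compound and empty wells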
[14] = liver-stage malaria parasite growth inhibition, primary screen, cell-based, HepG2, luciferase luminescence, HepG2 viability (AID 624349; in the data active = parasite load remaining mostly below about 12%, no sharp cut-off; inactive = mostly above about 10%;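 also: 100% = mean of DMSO negative control wells on the same plate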); conditions: P. berghei liver stage in HepG2, luciferase luminescence, concentration not given here; parasite load remaining: stronger effect = lower value; viability: measured here: HepG2 viability without parasites
[15] = JHH-DIPG-1 glioma cell viability, MIPE5.0 library, CellTiter-Glo luminescence, qHTS (AID 1347067; cut-off not given, nearly all actives have AC50 up to about 26 µM;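 also: cells exposed to compound for 48 hours before readout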); conditions: JHH-DIPG-1 glioma viability, CellTiter-Glo ATP luminescence
[16] = SU-DIPG-XXV glioma cell viability, MIPE5.0 library, qHTS (AID 1347068; cut-off not given, nearly all actives have IC50 up to about 30 µM;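 as to IC50: cells exposed to compound for 48 hours before viability readout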)
[17] = viability rescue of complex I mutant cybrids, primary screen, cell-based, galactose medium, ATP luminescence (AID 1645843;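 active = z-score of at least 1.8 in each of two replicates, scored against plate mean and spread of sample wells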;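 also: positive z means more ATP and so rescue of galactose-driven cybrid death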); conditions: complex I mutant cybrid cells, 72 h, stronger effect = higher value
[18] = viability loss in pontine glioma line – cell-based, SU-DIPG-XXV, MIPE5.0, CellTiter-Glo, qHTS, dose response (AID 1347065; cut-off not given, nearly all actives have AC50 up to about 26 µM;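 also: cells exposed to compound for 48 hours before ATP readout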); conditions: CellTiter-Glo ATP luminescence
[19] = stronger effect = lower value, cell number ratio, induced over uninduced
[20] = measured here: relative caspase fold change +Dox/-Dox
[21] = measured here: total cells with miR-34 induction, stronger effect = lower value
[22] = measured here: total cells without miR-34 induction
[23] = MELAS cybrid survival, CellTiter-Glo 48 h, stronger effect = higher value
[24] = Rieske KO mouse fibroblast survival, CellTiter-Glo 72 h

CCCCCCCCCCCCCCCC(=O)O
1.7%: nuclear beta-catenin stimulation ([1]; stimulation, at 2 µM)
inactive: nuclear beta-catenin stimulation ([1]; at 10 µM) 0.3% | insulin secretion stimulation [2] 2.3% | viability decrease [3] 2.25% | tube area decrease [4] -25.4% | GLP1 secretion stimulation [5] 0.3% | inhibition of viability [6] -38.8% | viability decrease (inhibition) [7] 32.7% | viability decrease (inhibition) [8] 8.5% | fold change [9, 19] 1.03
5900: cell count [9, 21]
5710: cell count [9, 22]
1.12: fold change [9, 20]

CN1C[C@H]2c3ccccc3Oc3ccc(Cl)cc3[C@@H]2C1
active: viability decrease (inhibition) [7] 80.6%
-0.7%: nuclear beta-catenin stimulation ([1]; stimulation, at 2 µM)
0.408: z-score [13, 24]
inactive: nuclear beta-catenin stimulation ([1]; at 10 µM) 0.7% | insulin secretion stimulation [2] 9% | viability decrease [3] 30.4% | tube area decrease [4] 28.3% | GLP1 secretion stimulation [5] 4.4% | inhibition of viability [6] 39.3% | viability decrease (inhibition) [8] 34.3% | outcome [10] | outcome [11] | outcome [12] | z-score [13, 23] 0.874

O=C(OC1C[C@H]2CC[C@@H](C1)[N+]21CCCC1)C(O)(c1ccccc1)c1ccccc1 (stereo not given in full)
10400: cell count [9, 21]
-2%: nuclear beta-catenin stimulation ([1]; stimulation, at 2 µM)
0.872: fold change [9, 20]
0.689: z-score [13, 24]
inactive: nuclear beta-catenin stimulation ([1]; at 10 µM) -1.3% | insulin secretion stimulation [2] 1.3% | viability decrease [3] -50.2% | tube area decrease [4] 10.7% | GLP1 secretion stimulation [5] -3.1% | inhibition of viability [6] 7.13% | viability decrease (inhibition) [7] -11.6% | viability decrease (inhibition) [8] -9.1% | outcome [10] | outcome [11] | outcome [12] | fold change [9, 19] 1.02 | z-score [13, 23] -0.39
10200: cell count [9, 22]

COc1cccc(N(C)C(=S)Oc2ccc3c(c2)CCCC3)n1
active: viability decrease (inhibition) [7] 54.5% | viability decrease (inhibition) [8] 55.4%
-0.761: z-score [13, 24]
inactive: nuclear beta-catenin stimulation ([1]; at 10 µM) 0.4% | insulin secretion stimulation [2] -2.1% | viability decrease [3] 48.8% | tube area decrease [4] 17.8% | GLP1 secretion stimulation [5] -2.3% | inhibition of viability [6] 13.6% | outcome [10] | outcome [11] | z-score [13, 23] 0.186
0.4%: nuclear beta-catenin stimulation ([1]; stimulation, at 2 µM)

Cc1ccc(-c2ncc(Cl)cc2-c2ccc(S(C)(=O)=O)cc2)cn1
8800: cell count [9, 21]
active: inhibition of viability [6] -14.5%
0.95: fold change [9, 20]
8.4%: nuclear beta-catenin stimulation ([1]; stimulation, at 2 µM)
inactive: parasite load remaining [14] 30% | nuclear beta-catenin stimulation ([1]; at 10 µM) 10.8% | insulin secretion stimulation [2] 2.3% | viability decrease [3] 27.3% | tube area decrease [4] -22.7% | GLP1 secretion stimulation [5] 0.5% | viability decrease (inhibition) [7] 5.7% | viability decrease (inhibition) [8] 12.4% | outcome [15] | outcome [16] | fold change [9, 19] 0.833 | z-score [13, 23] -0.283 and 0.00989 | z-score [17] 1.08
0.187 and -0.33: z-score [13, 24]
120%: viability [14]
10600: cell count [9, 22]

CN(C)[C@@H](CCOc1cccc2ccccc12)c1ccccc1
active: viability decrease [3] 89.7% | inhibition of viability [6] 91.5% | viability decrease (inhibition) [7] 103% | viability decrease (inhibition) [8] 67% | AC50 [10] 20.9 µM | AC50 [11] 23.5 µM
inactive: nuclear beta-catenin stimulation ([1]; at 10 µM) 0.1% | insulin secretion stimulation [2] 9.9% | tube area decrease [4] 20.5% | GLP1 secretion stimulation [5] 6%
-0.4%: nuclear beta-catenin stimulation ([1]; stimulation, at 2 µM)

CC(=O)O[C@@]12CO[C@@H]1C[C@H](O)[C@@]1(C)C(=O)[C@H](O)C3=C(C)[C@@H](OC(=O)[C@H](O)[C@@H](NC(=O)OC(C)(C)C)c4ccccc4)C[C@@](O)([C@@H](OC(=O)c4ccccc4)[C@H]21)C3(C)C
inactive: parasite load remaining [14] 80.3% | insulin secretion stimulation [2] -0.6% | GLP1 secretion stimulation [5] -0.5% | outcome [15] | outcome [16] | fold change [9, 19] 0.999 | z-score [13, 23] -1.22 | z-score [17] -0.435
2910: cell count [9, 21] | cell count [9, 22]
114%: viability [14]
49.3%: nuclear beta-catenin stimulation ([1]; stimulation, at 2 µM)
active: nuclear beta-catenin stimulation ([1]; at 10 µM) 66.2% | viability decrease [3] 71.8% | tube area decrease [4] 98.1% | inhibition of viability [6] 58.9% | viability decrease (inhibition) [7] 36.5% | viability decrease (inhibition) [8] 31.8% | AC50 [18] 0.00209 µM
0.907: fold change [9, 20]
0.541: z-score [13, 24]

Cc1c(C)c2c(c(C)c1O)CCC(C)(COc1ccc(CC3SC(=O)NC3=O)cc1)O2 (stereo not given)
inactive: parasite load remaining [14] 65.9% and 36.4% | nuclear beta-catenin stimulation ([1]; at 10 µM) 1.2% | insulin secretion stimulation [2] 1.4% | GLP1 secretion stimulation [5] 11.9% | outcome [10] | outcome [12] | outcome [15] | outcome [16] | fold change [9, 19] 1.09 and 0.933 and 0.824 | z-score [13, 23] -0.456 and 0.16 | z-score [17] 0.175
10.4%: nuclear beta-catenin stimulation ([1]; stimulation, at 2 µM)
active: viability decrease [3] 88.4% | tube area decrease [4] 99.4% | inhibition of viability [6] 55.4% | viability decrease (inhibition) [7] 110% | viability decrease (inhibition) [8] 101%
6090 and 11900 and 7450: cell count [9, 21]
5600 and 12700 and 9040: cell count [9, 22]
207% and 95%: viability [14]
0.891 and 4.13 and 1.35: fold change [9, 20]
0.0968 and -0.894: z-score [13, 24]

COC(=O)C1=C(C)NC(C)=C(C(=O)OCCN2CCN(C(c3ccccc3)c3ccccc3)CC2)C1c1cccc([N+](=O)[O-])c1 (stereo not given)
1.4%: nuclear beta-catenin stimulation ([1]; stimulation, at 2 µM)
100%: viability [14]
active: viability decrease [3] 52.2% | tube area decrease [4] 106% | inhibition of viability [6] 78.5% | viability decrease (inhibition) [7] 135% | viability decrease (inhibition) [8] 96.4% | AC50 [18] 5.9 µM | AC50 [15] 13.2 µM | IC50 [16] 8.33 µM
1.09 and 0.891 and 0.572: z-score [13, 24]
inactive: parasite load remaining [14] 20.2% | nuclear beta-catenin stimulation ([1]; at 10 µM) 7.1% | insulin secretion stimulation [2] -1.1% | GLP1 secretion stimulation [5] -1.8% | outcome [10] | outcome [11] | outcome [12] | z-score [13, 23] -0.211 and -0.214 and 0.218 | z-score [17] -1.36

O=C(O)[C@H](O)c1ccccc1
3.1%: nuclear beta-catenin stimulation ([1]; stimulation, at 2 µM)
5430: cell count [9, 21]
5570: cell count [9, 22]
inactive: nuclear beta-catenin stimulation ([1]; at 10 µM) 3.7% | insulin secretion stimulation [2] -0.6% | viability decrease [3] -6.9% | tube area decrease [4] -9.1% | GLP1 secretion stimulation [5] 1.8% | inhibition of viability [6] -5.47% | viability decrease (inhibition) [7] -30.4% | viability decrease (inhibition) [8] -21.9% | fold change [9, 19] 0.975
0.478: fold change [9, 20]
